Screens as filed in PubChem.
HT1080 IDH1KD tx: qHTS for induction of synthetic lethality in tumor cells producing 2HG: qHTS for the HT-1080-IDH1KD cell line. HT-1080 IDH1 knockdown viability, ATP luminescence, 48 h. Potency, µM (series often up to 46.1 µM), inactives show at the highest dose activity, negative = toxicity, usual class: cytotoxic. 360,000 compounds, 2% hits;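 note: 0% = DMSO wells and -100% = cell-free medium wells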
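Cytotoxicity counter-line: IDH1KD HT-1080, 48 h, CellTiter-Glo. Curves classed by r2, magnitude and activity.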
ATXN viability: Viability Counterscreen for Primary qHTS for Inhibitors of ATXN expression | S2 cells (HEK-293 line with an ATXN2-luciferase reporter) viability, CellTiter-Fluor protease fluorescence, 24 h | 400,000 compounds, 0.49% hits | AID 651635, 2014 | Potency, µM (top dose mostly 56.7 µM), actives largely listed as cytotoxic; note: nearly all actives have a fitted effect of over 40% in size
HT1080-NT tox: qHTS for induction of synthetic lethality in tumor cells producing 2HG: qHTS for the HT-1080-NT fibrosarcoma cell line; 360,000 compounds, 1.6% hits; HT-1080-NT fibrosarcoma viability, CellTiter-Glo ATP luminescence, 48 h; Potency, µM (series often up to 46.1 µM), inactives show top-dose activity, negative = less viability, actives largely listed as cytotoxic; AID 686970, 2013;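 note: NT is the 2HG producing partner of a matched IDH1 knockdown line; 0% = DMSO-treated cells and -100% = media-only wells without cells; nearly all actives have a fitted effect of over 55% in size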
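HT-1080-NT; 750 cells/well; 5% FBS RPMI; 48 h compound, 37 degrees C; CellTiter-Glo luminescence; curve fitting and curve-class assignment.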
KB-3-1 tox: qHTS assay for MDR1-selective chemotherapeutics: Primary screen using the parental adenocarcinoma cell KB-3-1; KB-3-1 viability, CellTiter-Glo ATP luminescence, 72 h; Potency, µM (highest dose often 46.1 µM), actives largely listed as cytotoxic; 400,000 compounds, 1.4% hits; AID 1347075, 2019; note: % is set by controls: 0 for no effect and ±100 for the full control effect; nearly all actives have a fitted effect of over 60% in size
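Cytotoxicity in the drug-sensitive parental line KB-3-1 was scored as loss of CellTiter-Glo luminescence following 72 h incubation with compound. Values come from curve fitting of normalized concentration-response data.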
ATXN2 expr inh: Primary qHTS for Inhibitors of ATXN expression; HEK-293 ATXN2-luciferase reporter, luminescence, 24 h; Potency, µM (titrated, usually from 57 µM), inactives show at the top dose activity change, negative = inhibition, most hits filed as inhibitors; 360,000 compounds, 0.72% hits; AID 1745845, 2022; note: % is set by controls: 0 for no effect and ±100 for the full control effect; nearly all actives have a fitted effect of over 55% in size
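qHTS (up to 57 uM final) was run with 24 h compound exposure of reporter cells at 37 °C. Each well was multiplexed: SteadyGlo luminescence measured ATXN2-luciferase expression after a fluorogenic Gly-Phe-AFC viability readout (25 uM final).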
KB-V1 cytotox: qHTS assay for MDR1-selective chemotherapeutics: Primary screen using the drug-selected MDR subline cells KB-V1; KB-V1 MDR cells viability, CellTiter-Glo, 72 h; Potency, µM (titrated, usually from 46.1 µM), usual class: cytotoxic; 400,000 compounds, 3.4% hits; AID 1347076, 2019; note: % is set by controls: 0 for no effect and ±100 for the full control effect; nearly all actives have a fitted effect of over 60% in size
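In this primary screen, KB-V1 cells overexpressing P-gp are incubated with library compounds (lowest to highest concentration) for 72 h at 37 degrees C before a luminescent ATP viability read.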
The depositor's hits bear a star. Most compounds without a hit are left out; they make up all but 6.2% or so of the library. Calls come from the whole dose curve; as a rule, active = well fitted curve in the direction sought with a large enough effect; inconclusive = small, poorly fitted or top-dose-only effect, or another doubt; inactive = no such curve, though single readings can be large; an effect the other way counts as inactive or inconclusive. Potency is the fitted concentration of half-maximal effect.

For CCC1CCCCN1S(=O)(=O)c1ccc(C(=O)Nc2nnc(-c3cccs3)o2)cc1 (centres undefined) the results were HT1080 IDH1KD tx 14.1µM*, ATXN viability inactive, HT1080-NT tox 8.91µM*, KB-3-1 tox inconclusive, ATXN2 expr inh inconclusive and KB-V1 cytotox 5.01µM*.
`CCc1n[nH]c(=S)n1/N=C/c1ccccn1` gave HT1080 IDH1KD tx 8.5%, ATXN viability inactive, HT1080-NT tox 28.8%, KB-3-1 tox inactive, ATXN2 expr inh -10.6% and KB-V1 cytotox inactive.
Screening O=S(=O)(c1cccc(C(F)(F)F)c1)N1CCCC1c1cccnc1 (centres undefined) returned HT1080 IDH1KD tx 0.3%, ATXN viability inactive, HT1080-NT tox -0.4%, KB-3-1 tox inactive, ATXN2 expr inh 11.8% and KB-V1 cytotox inconclusive.
For COc1cccc(CN2CCC3(CCC(CNC(=O)c4ccccc4)O3)CC2)c1 (centres undefined) the results were ATXN viability inactive.
`CCc1ccccc1NC(=O)c1oc(=O)c2ccccc2c1-c1ccccc1` gave ATXN viability inactive, KB-3-1 tox inactive, ATXN2 expr inh 6.6% and KB-V1 cytotox inconclusive.
Screening COc1ccc(-c2nc(CSc3nncn4c3cc3oc(C)cc34)c(C)o2)cc1 returned KB-3-1 tox inactive and KB-V1 cytotox inactive.
For COc1cccc(C(=O)NCc2ccc(N3CCN(C(=O)OC(C)(C)C)CC3)cc2)c1 the results were HT1080 IDH1KD tx -4.5%, ATXN viability inactive, HT1080-NT tox 0.4%, KB-3-1 tox inactive, ATXN2 expr inh -3.2% and KB-V1 cytotox inactive.
Screening Cc1nc(-c2ccc3c(c2)CCC(=O)N3)cs1 returned HT1080 IDH1KD tx -11.3%, ATXN viability inactive, HT1080-NT tox 2.7%, KB-3-1 tox inconclusive, ATXN2 expr inh 49.3% and KB-V1 cytotox 1.3µM*.
Cn1nccc1C(=O)N/N=C/c1c(O)ccc2ccccc12 was read as HT1080 IDH1KD tx inconclusive, ATXN viability inactive, HT1080-NT tox inconclusive, KB-3-1 tox 7.31µM*, ATXN2 expr inh inconclusive and KB-V1 cytotox inconclusive.
Cc1cnc(NC(=O)Cc2ccc(S(=O)(=O)N3CCOCC3)s2)s1 was read as HT1080 IDH1KD tx 19.1%, ATXN viability inactive, HT1080-NT tox 9.7%, KB-3-1 tox inactive, ATXN2 expr inh 42.2% and KB-V1 cytotox 23.1µM*.
CC(=O)Nc1nonc1-c1nnc(SCC(=O)Nc2ccc(C)c(Cl)c2)n1-c1ccccc1 was read as ATXN viability inactive, KB-3-1 tox inactive, ATXN2 expr inh -6.9% and KB-V1 cytotox inactive.
Screening Cn1nnnc1Sc1ncnc2scc(-c3ccccc3Br)c12 returned ATXN viability inconclusive, KB-3-1 tox inactive, ATXN2 expr inh 25.1µM* and KB-V1 cytotox inactive.
For CC(=O)C(=Cc1ccc(Cl)cc1)C(=O)c1ccccc1 the results were HT1080 IDH1KD tx inconclusive, ATXN viability 28.2µM*, HT1080-NT tox inconclusive, KB-3-1 tox inconclusive, ATXN2 expr inh inconclusive and KB-V1 cytotox inconclusive.
`Nc1ccn([C@@H]2O[C@H](C(=O)N3CCN(Cc4ccccn4)CC3)[C@@H](O)[C@H]2O)c(=O)n1` gave HT1080 IDH1KD tx 4.7%, ATXN viability inactive, HT1080-NT tox 6.7%, KB-3-1 tox inactive, ATXN2 expr inh -5.7% and KB-V1 cytotox inactive.
